This is part of a sample that, as a whole, favours compounds with a hit. Of some 83,000 tested, about 20% had one in any assay.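 Cell lines were cultured in 96-well plates, exposed to a single compound concentration, and assessed for percent growth 48 hours later.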 The source made the active and inactive calls. Rule for the calls: active = growth percent below 10; inactive = the rest.
These compounds were tested on SR leukemia (assay: NCI-60 one-dose screen, 48 h (100 = growth as untreated, 0 = no growth, -100 = all killed)). Details: 10 µM unless noted.
With `CO/C=C/C(=O)c1cc2cnc3c(=N)cc(NC(=O)C(C)C)c([nH]1)c23` the growth was -24% (active). For `Cc1cc2c(-c3nc4ccccn4c3Nc3cccc4ccccc34)c(O)c(O)cc2c(O)c1-c1c(C)cc2c(-c3nc4ccccn4c3Nc3cccc4ccccc34)c(O)c(O)cc2c1O`, the growth was 27.5% (inactive). For `Cc1cc(N2CCOCC2)nc(N(CCNc2ccnc3cc(Cl)ccc23)Cc2cccs2)n1`, the growth was -13% (active). For `CCCCCCCC(=O)SCC/C=C/[C@@H]1CC(=O)NCc2cc(ccn2)C2=N[C@@](C)(CS2)C(=O)N[C@@H](C(C)C)C(=O)O1`, the growth was 14.3% (inactive). `Cc1sc2c(c1C)c(=O)nc1c(-c3nc4ccccc4s3)n[nH]n12` was tested, and the growth was 88.5% (inactive). With `CC(C)(C)CC(C)(C)Nc1c(-c2c(O)c3ccccc3oc2=O)nc2c(Cl)cc(C(F)(F)F)cn12` the growth was 104% (inactive). With `CCOc1cccc(/C=N/NC(=O)c2ccccc2Nc2ccnc(C(F)(F)F)c2)c1O` the growth was -20.1% (active). `Cc1cc2c(-c3nc4ccccn4c3NC3CCCCC3)c(O)c(O)cc2c(O)c1-c1c(C)cc2c(-c3nc4ccccn4c3NC3CCCCC3)c(O)c(O)cc2c1O` was tested, and the growth was 25.8% (inactive). `C=CCC(=O)N[C@H](/C=C/C(=O)O)Cc1ccc(-c2cc(Cl)cc(Cl)c2)cc1` was tested, and the growth was 82% (inactive). For `CN1CCN(c2nc(NCCNc3ccnc4cc(Cl)ccc34)c3ccccc3n2)CC1`, the growth was -23.4% (active). For `C[C@@H](C[C@H](CCO)c1cc(C(F)(F)F)cc(C(F)(F)F)c1)c1ccc2ccccc2c1`, the growth was 30.6% (inactive). For `C=C1C(=O)O[C@H]2[C@H]1CC/C(Cn1cc(-c3cc(C)c(C)cc3C)nn1)=C\CC[C@@]1(C)O[C@@H]21`, the growth was -5.15% (active). For `COc1ccc2c(CCCc3ccc(Cl)cc3Cl)c3[n+](cc2c1OC)CCc1cc2c(cc1-3)OCO2`, the growth was -38.6% (active). `CCN1CCN(c2cc(C)nc(N(CCCNc3ccnc4cc(Cl)ccc34)Cc3ccc4c(c3)OCO4)n2)CC1` was tested, and the growth was -40.3% (active). With `O=C1CC(c2ccc(Cl)cc2)c2ncn(-c3cccc(Cl)c3)c2N1` (configuration not stated) the growth was 27.3% (inactive). For `Cc1ccccc1Nc1nc2nonc2nc1Nc1cccc(C)c1C`, the growth was 66.8% (inactive). With `Fc1ccc(NCc2cn(-c3ccccc3)nc2-c2ccc(OCc3ccccc3)cc2)cc1Cl` the growth was 96.1% (inactive). For `CCCCCCCC(=O)SCC/C=C/[C@@H]1CC(=O)NCc2cccc(n2)C2=N[C@@](C)(CS2)C(=O)N[C@@H](C(C)C)C(=O)O1`, the growth was 13.7% (inactive). `COC(=O)C1CCc2sc3ncnc(Nc4cn[nH]c4C(=O)Nc4ccc(CN5CCN(C)CC5)cc4)c3c21` (configuration not stated) was tested, and the growth was -25.7% (active). With `C=CC(=O)N(C)[C@H]1C[C@H]2OC(C)(C1OC)n1c3ccccc3c3c4c(c5c6ccccc6n2c5c31)C(=O)NC4` (some centres not stated) the growth was -25.3% (active). `Cc1cc(N(CCNc2ccnc3cc(Cl)ccc23)Cc2ccc3c(c2)OCO3)nc(N2CCN(C)CC2)n1` was tested, and the growth was -33.4% (active). For `CN1CCN(CCCOc2cccc3nc(Nc4ccc(Cl)c(C(F)(F)F)c4)ccc23)CC1`, the growth was -33.3% (active). With `Nc1c2c(c(O)c3c1=C(CO)C=N3)=NCCS2` the growth was 3% (active). In the case of `Cc1cc(O)c2c(c1)C1OC(=O)CCCCCN1C1=C2C(=O)c2cccc(OC3CC(O)C(O)C(C)O3)c2C1=O` (configuration not stated), the growth is reported as 54.2% (inactive). In the case of `CC1(C=O)NC(=O)NC1=O` (configuration not stated), the growth is reported as 96.6% (inactive). In the case of `COc1ccc(Nc2ncccc2NC(=O)c2cn(Cc3cccc(Oc4ccccc4)c3)nn2)cc1`, the growth is reported as 74.2% (inactive). `OCCNC(=S)Nc1ccc(-c2nc(N3C[C@H]4CC[C@@H](C3)O4)c3cccn3n2)cc1` was tested, and the growth was 11.1% (inactive). For `O=C(c1ccccc1)C(c1ccccc1)N1CCOCC1` (configuration not stated), the growth was 95.6% (inactive). `NN1C(=O)CSC1=S` was tested, and the growth was 98.5% (inactive). With `CC12O[C@H](C[C@@H](OC(=O)CCC(=O)O)[C@H]1O)n1c3ccccc3c3c4c(c5c6ccccc6n2c5c31)C(=O)NC4=O` the growth was 0.804% (active). For `C=C1[C@@H](O)C[C@H]2C(C)(C)C[C@H](Cl)C[C@]2(C)[C@H]1C[C@H](O)[C@H]1CC(=O)NC1=O`, the growth was 7.18% (active). For `COC(=O)[C@H](Cc1ccccc1)NC(=O)[C@@H](OC)[C@@H]1Cc2cc3cc(OC4CC(OC5CC(O)C(O)C(C)O5)C(O)C(C)O4)c(C)c(O)c3c(O)c2C(=O)[C@H]1OC1CC(OC2CC(OC3CC(C)(O)C(O)C(C)O3)C(O)C(C)O2)C(O)C(C)O1` (some centres not stated), the growth was 7.89% (active).

Reference: PubChem BioAssay (NCI)
